A selection: hits, their analogues and other compounds. The true share with any hit is near 7.4%.
Rab9 prom act: activators of Rab9 promoter. AID 485297. Huh7 Rab9 promoter-luciferase reporter, luminescence, 24 h. hit rate 2.8% among 320,000. Potency, µM (top dose mostly 9.22 µM), for inactives: at the highest dose activation, negative = inhibition, hits mostly activators; note: % of control where 0% means no effect; nearly all actives have a fitted effect of over 60% in size
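Huh7 cells stably carrying Rab9 promoter–luciferase reporter, plated 1500 cells/well, compound added after 2 h and incubated 24 h at 37 °C; luciferase luminescence then read after 10 min with detection reagent.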
FLuc modulator: firefly luciferase modulation, counter-screen for miR-21 project; P08659; purified FLuc, Km substrates, luminescence inhibition; Potency, µM (titrated, usually from 57.5 µM), for inactives: at the highest dose activity change, negative = inhibition, actives largely listed as inhibitors; hit rate 6.9% among 360,000;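 note: plate controls were vehicle for no effect and reference inhibitor for full effect; nearly all actives have a fitted effect of over 55% in size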
Target sequence (P08659 whole entry, looked up): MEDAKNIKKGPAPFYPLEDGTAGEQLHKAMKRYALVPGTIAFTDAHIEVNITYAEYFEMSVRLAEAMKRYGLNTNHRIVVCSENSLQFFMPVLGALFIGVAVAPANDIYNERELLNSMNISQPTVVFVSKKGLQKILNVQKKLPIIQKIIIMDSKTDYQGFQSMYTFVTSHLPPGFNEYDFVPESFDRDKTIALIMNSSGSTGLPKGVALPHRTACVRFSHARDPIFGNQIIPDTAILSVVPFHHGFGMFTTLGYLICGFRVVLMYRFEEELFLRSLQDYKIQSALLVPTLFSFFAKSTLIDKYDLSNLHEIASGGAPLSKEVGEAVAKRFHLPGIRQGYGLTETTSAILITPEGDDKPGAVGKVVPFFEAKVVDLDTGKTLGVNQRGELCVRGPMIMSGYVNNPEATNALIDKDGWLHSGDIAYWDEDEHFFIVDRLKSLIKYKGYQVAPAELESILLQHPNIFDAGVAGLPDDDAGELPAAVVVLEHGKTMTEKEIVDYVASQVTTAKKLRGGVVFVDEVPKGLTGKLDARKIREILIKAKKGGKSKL
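Purified P. pyralis luciferase, 10 nM final, with Km-level 10 uM D-luciferin and 10 uM ATP in 50 mM Tris acetate pH 7.5, 10 mM Mg acetate, 0.01% Tween-20, 0.05% BSA; 6-point qHTS titration about 60 µM downward; luminescence read.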
NPC1 promoter act: NPC1 promoter activation; Huh7 NPC1 promoter luciferase reporter, 24 h; Potency, µM (highest dose often 9.22 µM), for inactives: top-dose activation, actives largely listed as activators; hit rate 2.4% among 320,000; AID 485313; note: % of control where 0% means no effect; nearly all actives have a fitted effect of over 60% in size
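Luciferase expression driven by the NPC1 promoter was measured in stably transfected Huh7 cells after a 24 h compound incubation, using a luciferase reagent and a luminescence read.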
ELG1 genotox: induces genotoxicity in HEK293T cells with luciferase-tagged ELG1; Potency, µM (titrated, usually from 46 µM), for inactives: at the top dose activity change, positive = activation, actives largely listed as activators; hit rate 1.3% among 330,000; AID 504466; HEK293T ELG1-luciferase reporter, luminescence, 16 h; note: % of control where 0% means no effect; nearly all actives have a fitted effect of over 60% in size
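ELG1-luciferase HEK293T cells, 2,000/well; compound pinned in; 16 hr, 37 °C, 5% CO2; ONE-Glo, 30 min RT; luminescence on CCD imager.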
SMN2 splice enh: enhancers of SMN2 splice variant expression; HEK293 SMN2-luciferase splicing reporter, luminescence, 30-36 h; hit rate 2.8% among 210,000; AID 1458; Potency, µM (series often up to 46.1 µM), without a hit: top-dose activity change, positive = activation, actives largely listed as activators; note: % of control where 0% means no effect; nearly all actives have a fitted effect of over 55% in size
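HEK293 cells carry an SMN2 […]–luciferase reporter in which exon 7 inclusion puts luciferase in frame. Cells were plated 10-12 h before compound addition, then incubated 30-36 h at 37C. ONE-Glo luminescence was read; sodium butyrate at 4.5 mM final served as control.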
* marks the source's active call; other numbers are inactive results; ? = inconclusive; nt = not tested or not shown; [ ] = another dose, or the depositor's remark. Calls come from the whole dose curve; as a rule, active = well fitted curve in the direction sought with a large enough effect; inconclusive = small, poorly fitted or top-dose-only effect, or another doubt; inactive = no such curve, though single readings can be large; an effect the other way counts as inactive or inconclusive. Potency is the fitted concentration of half-maximal effect.

SMILES | Rab9 prom act | FLuc modulator | NPC1 promoter act | ELG1 genotox | SMN2 splice enh
CC(=O)Nc1ccc(-c2cc3ccccc3o2)cc1 | 3.16µM* | 3.01µM* | 2.24µM* | ? | 11.2µM*
O=C(O)COc1ccccc1/C=N/NC(=O)CSc1nnc(SCc2cccc3ccccc23)s1 | -3.9% | 19µM* | 1.9% | 0.5% | nt
Cc1ccc(NC(=O)Cn2c(/C=C/c3ccccc3)nc3ccccc32)cc1C | 1.5% | ? | 1.5% | ? | 17.6%
CCc1nnc2n1N(C(C)=O)C(c1ccc(C(C)(C)C)cc1)=C(C(C)=O)S2 | nt | -2.6% | nt | nt | nt
CC1CCC/C(=N\NS(=O)(=O)c2ccccc2)C1 (stereo unspecified) | 0.4% | -1.7% | -1.4% | -0.2% | nt
CC(=O)NC1=NC(=O)/C(=C/c2cc(C)n(-c3cccc(C(=O)O)c3)c2C)S1 | -7.1% | 15.1µM* | -8.2% | -0.3% | nt
Cc1ccc(-c2cc(-c3ccc4c(c3)NC(=O)CO4)nc3c2COc2ccc(C)cc2-3)cc1 | nt | ? | nt | nt | 1.9%
CC(C)c1nnc(NC(=O)CC(=O)Nc2ccccc2C(=O)O)s1 | 3.55µM* | 4.78µM* | 2.51µM* | ? | -17.1%
CCOc1ccc(/C=C/c2nc(C#N)c(NCc3ccc(OC)cc3)o2)cc1 | nt | 4.8% | nt | nt | 2.1%
C=CCn1cccc(C(=O)Nc2ccc(C)c(C)c2)c1=O | 2.24µM* | 10.7µM* | 1.58µM* | ? | nt
CCc1ccc(CC2S/C(=C(\C#N)C(C)=O)NC2=O)cc1 (stereo unspecified) | -9.4% | ? | 2.8% | -6.5% | 11.2µM*
O=C(c1ccc(Cl)cc1)c1cnc2ccccn12 | 2.51µM* | 9.53µM* | 3.16µM* | 11.6µM* | 8.5%
Cc1cccc(OCc2nc(CC(=O)Nc3ccc(C)cc3C)cs2)c1 | nt | -11.0% | nt | nt | nt
CC1=C(C(=O)Nc2cccnc2)C(c2cccc(F)c2)n2nc(SCc3ccccc3F)nc2N1 (stereo unspecified) | nt | -5.8% | nt | nt | -6.9%
COc1cccc(-c2nn(-c3ccc(C)cc3)cc2C(=O)N2CCN(C3CCS(=O)(=O)C3)CC2)c1 (stereo unspecified) | 1.1% | 15.1µM* | 4.9% | -1.9% | nt
COc1ccc(-c2nnc(SCc3c(C)noc3C)o2)cc1 | 0.0% | 19µM* | 16.8% | 0.6% | -10.9%
Cn1cc(/C=C/C(=O)N2CCCC(C(=O)c3ccc(C(C)(C)C)cc3)C2)cn1 (stereo unspecified) | -0.7% | 16.9µM* | 0.5% | -3.8% | nt
CCOc1cccc(/C=N/NC(=O)c2cccnc2)c1O | -11.4% | 19µM* | -21.5% | ? | nt
O=C(c1cc(COc2c(F)cccc2F)on1)N1CCCCCC1 | 2.82µM* | ? | ? | ? | nt
COc1ccc(-c2csc(-c3cccnc3)n2)cc1C | 2.82µM* | 7.57µM* | ? | ? | nt
Cc1ccc(Cl)cc1NC(=O)Cn1c(=O)n(CCC(=O)NCc2ccc3c(c2)OCO3)c(=O)c2sccc21 | nt | -7.1% | nt | nt | -9.0%
CC(C)S(=O)(=O)C1=NSC2=NC(=O)/C(=C\c3ccc(-c4cccc(C(=O)O)c4)o3)C(=N)N21 | -2.6% | 13.5µM* | -3.0% | -9.2% | 1.4%
Cc1ccc(/C(O)=C/c2nc3cc(C)ccc3oc2=O)cc1 | -4.5% | 12µM* | -2.0% | 0.9% | nt
O=C(c1ccco1)N1CCN(S(=O)(=O)c2cc(Cl)ccc2Cl)CC1 | 0.0% | 7.7% | -3.6% | ? | nt
Cc1c(CCC(=O)O)c(=O)oc2cc(OCc3ccccc3F)ccc12 | 1.1% | 26.9µM* | 10.1% | 3.9% | nt
SMILES | Rab9 prom act | FLuc modulator | NPC1 promoter act | ELG1 genotox | SMN2 splice enh
Cc1csc(NC(=O)C2CCCC2)n1 | 22.7% | -25.0% | 18.3% | ? | 27.6%
CCCCc1nnc(NC(=O)CCSc2ccccc2)s1 | -0.4% | 0.0% | 4.2% | -1.1% | -13.5%
COc1ccc(/C=N/NC(=O)c2cc(-c3ccccc3OC)nc3ccccc23)cc1COC(C)=O | -2.7% | 0.3% | -0.4% | -1.7% | -1.7%
COc1cccc(CNC(=O)c2cccc(NC(=O)c3nsc4ccccc34)c2)c1 | nt | 6.75µM* | nt | nt | nt
CS(=O)(=O)N1CCN(c2ccc(NC(=O)c3ccc(Br)o3)cc2)CC1 | 3.16µM* | -15.4% | 2.82µM* | 1.46µM* | 7.08µM*
Cn1c(O)c(C=Nc2ccc(Br)cc2)sc1=O | 4.47µM* | ? | ? | ? | 2.82µM*
Cc1cc(C(=O)COC(=O)Cn2c(C(F)(F)F)nc3ccccc32)c(C)n1Cc1ccco1 | 7.1% | 21.3µM* | 0.0% | 4.6% | -0.3%
O=C(CSc1nc(-c2ccccc2)nc2c1Cc1ccccc1O2)N1CCCCC1 | nt | -0.7% | nt | nt | -11.8%
O=C(N/C(=C/c1ccccc1)C(=O)N1CCCCCC1)c1ccccc1 | 1.6% | -2.2% | -0.6% | -3.7% | -24.9%
Cc1cccc(-c2nnn3c2nc(NCCc2ccc(S(N)(=O)=O)cc2)c2cc(Cl)ccc23)c1 | nt | -1.6% | nt | nt | 3.9%
Cc1ccc(C)c(S(=O)(=O)c2cn(Cc3ccccc3)c3cc(N4CCCC4)c(F)cc3c2=O)c1 | nt | 1.1% | nt | nt | nt
CCOC(=O)C1CCN(C(=O)CNC(=O)c2nn(-c3ccc(OC)cc3)c(=O)c3ccccc23)CC1 | 26.1% | 2.69µM* | 23.9% | -3.1% | nt
Cc1cc(C)c(C(=O)Nc2ccccc2)c(SCC(=O)Nc2ccc(Br)cc2C)n1 | nt | -1.1% | nt | nt | nt
CCCCNC(=O)c1ccc2c(c1)ncn2C1CCCC1 | 4.3% | 16.9µM* | -0.2% | ? | 3.6%
CCOc1ccc(Nc2nc(-c3cccc(Cl)c3)c3c(n2)-c2ccccc2OC3)cc1 | nt | 12µM* | nt | nt | nt
COC(=O)c1ccc(-n2c(C)cc(C(=O)CSc3ccc(NC(C)=O)cc3)c2C)cc1 | -1.9% | -12.3% | -0.4% | -8.4% | -12.2%
CC1(C)CC(=O)C(N=Nc2ccc3ncsc3c2)=C(O)C1 | nt | 19µM* | nt | nt | 7.9%
Cc1cc2oc(=O)c(CC(=O)O)c(C)c2c2occ(-c3ccc(F)cc3)c12 | nt | 6.75µM* | nt | nt | 11.6%
COc1ccc(C(=O)N2CCc3ccc(NC(=O)c4ccccn4)cc3C2)cc1F | 27.4% | 21.3µM* | ? | -15.8% | nt
Cc1ccc(CN2C(=O)C(O)(CC(=O)c3ccc(C)cc3)c3ccccc32)cc1 (stereo unspecified) | nt | ? | nt | nt | -8.0%
Cc1noc(C)c1S(=O)(=O)Nc1ccc(C(=O)Nc2ccc(C(C)C)cc2)cc1 | nt | ? | nt | nt | -3.4%
COc1ccccc1C(=O)Nc1cc2c(cc1C(=O)O)OCCCO2 | -3.2% | -13.5% | -3.0% | 4.4% | nt
Cc1ccccc1/C=N/Nc1nc2ccccc2[nH]1 | 3.55µM* | 10.7µM* | ? | -10.2% | nt
CC(C)Sc1ncc(Cl)c(C(=O)Nc2nc3ccc(S(C)(=O)=O)cc3s2)n1 | nt | ? | nt | nt | 33.6%
C[C@]12C=CC(=O)C=C1CCC1C2C(=O)C[C@]2(C)C1CC[C@]2(O)C(=O)CO (stereo partly specified) | nt | nt | nt | nt | 0.6%
COC(=O)NC(CCc1ccccc1)C(C(=O)OC)C(=O)OC (stereo unspecified) | nt | nt | nt | nt | -2.4%
COc1ccc(N2CC(NC(=O)c3ccc(S(=O)(=O)N4CCOCC4)cc3)CC2=O)cc1 (stereo unspecified) | nt | -3.9% | nt | nt | nt
CC1(C(=O)OCC(=O)Nc2ccc3ccccc3c2)CC1(Cl)Cl (stereo unspecified) | 25.8% | 19µM* | 16.8% | 1.4% | -0.4%

Bioassay records as filed in PubChem BioAssay.
